A selection: hits, their analogues and other compounds. The true share with any hit is near 31%.
CYP2C19 inhib – inhibitors of human CYP2C19; CYP2C19 Supersomes, luciferin-H EGE luminescence, 30 min; AID 778; P33261; inhibition, % at 5 µM; 21% of 96,000 active;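 active = CYP2C19 inhibition above a set limit at 5 µM in the primary screen, cut at about 50% in these data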;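 also: plate controls were negative control wells for no effect and 2.5 mM tranylcypromine positive control for full effect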
Target sequence (P33261 whole entry, looked up): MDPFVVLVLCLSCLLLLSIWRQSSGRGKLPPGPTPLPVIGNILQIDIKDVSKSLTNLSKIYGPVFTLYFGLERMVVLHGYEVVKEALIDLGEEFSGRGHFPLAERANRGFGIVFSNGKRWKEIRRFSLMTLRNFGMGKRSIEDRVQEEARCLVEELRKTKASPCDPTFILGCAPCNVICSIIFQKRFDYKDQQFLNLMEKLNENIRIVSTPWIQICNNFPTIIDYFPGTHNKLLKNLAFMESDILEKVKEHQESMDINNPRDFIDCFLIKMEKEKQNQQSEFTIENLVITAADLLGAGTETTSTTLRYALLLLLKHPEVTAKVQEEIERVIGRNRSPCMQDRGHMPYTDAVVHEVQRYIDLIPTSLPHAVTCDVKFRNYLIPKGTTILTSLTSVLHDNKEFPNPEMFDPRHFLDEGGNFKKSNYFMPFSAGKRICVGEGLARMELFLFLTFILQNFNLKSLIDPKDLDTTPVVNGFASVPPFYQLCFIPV
CYP2C19 activ – activators of human cytochrome P450 2C19 | recombinant CYP2C19, luciferin-H EGE luminescence; active compounds read high; 0 = fully inhibited enzyme, 1 = untreated enzyme | activation factor at 5 µM | 96,000 tested, under 10 active | AID 1025 | P33261;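 active = activation factor of at least 2 at 5 µM in the primary screen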;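 also: 0 = wells with 2.5 mM tranylcypromine and 1 = vehicle-only wells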
CYP2C9 inhib – inhibitors of human CYP2C9; P11712; CYP2C9 Supersomes, luciferin-H conversion, luminescence; inhibition, % at 5 µM; 20% of 96,000 active;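 active = blocking of liver enzyme CYP2C9 beyond about 50% at 5 µM, limit read from the data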
CYP2C9 act – activators of human CYP2C9 | recombinant CYP2C9, luciferin-H conversion, luminescence; active compounds read high; factor 1 = untreated enzyme, 0 = blocked | activation factor at 5 µM | 1.4% of 96,000 active | AID 1024;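 active = activation factor of 2 or more for CYP2C9 at a 5 µM dose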;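 also: 0 = sulfaphenazole-blocked wells and 1 = vehicle-only wells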
The depositor's hits bear a star.

SMILES	CYP2C19 inhib	CYP2C19 activ	CYP2C9 inhib	CYP2C9 act
CCn1c(SCCN2CCCCC2)nnc1-c1ccc(S(=O)(=O)N2CCOCC2)cc1	10.0	0.9	-2.7	1
CC(C)(C)c1csc(NC(=O)Cn2cnc3ccccc3c2=O)n1	-7.6	1.1	11.7	0.9
CCOC(=O)N1CCN(C(=O)CSc2nc3c(cnn3-c3ccc(Cl)cc3)c(=O)[nH]2)CC1	-4.1	1	67.5*	0.3
COc1ccccc1N1CCN(c2cc(=O)n(-c3ccc(Br)cc3)c(=O)[nH]2)CC1	6.6	0.9	4.4	1
COc1ccc(C2C(C(=O)N3CCN(C)CC3)c3ccccc3C(=O)N2C2CCCCC2)cc1 (stereo not given)	7.6	0.9	9.9	0.9
COc1ccccc1NC(=O)C1C2CCCCC21 (stereo not given)	42.8	0.6	-263.5	3.6*
CC(C)=CC(=O)Nc1nnc(-c2ccccc2)s1	3.8	1	-45.3	1.5
COc1cc(Br)c(S(=O)(=O)Nc2c(C)n(C)n(-c3ccccc3)c2=O)cc1OC	-1.3	1	-21.1	1.2
O=C(NCC1CCCO1)c1ccc2c(c1)N(Cc1ccccc1)C(=O)CS2=O (stereo not given)	18.2	0.8	27.8	0.7
Cc1ccccc1Nc1nnc(C)c(=O)n1N	22.4	0.8	-7.0	1.1
O=C(Nc1cc(C(F)(F)F)ccc1N1CCOCC1)c1cccc(F)c1	82.9*	0.2	4.1	1
CCOC(=O)c1ccccc1NS(=O)(=O)c1ccc(OCC)cc1	70.1*	0.3	39.9	0.6
CN(C(=O)C1CCOC1)c1nnc(-c2cnccn2)s1 (stereo not given)	31.6	0.7	7.8	0.9
CC/C(O)=C(\C#N)c1nnc2n1CCCCC2	-10.4	1.1	-8.0	1.1
CN(C)CCNC(=O)C12CC3(C)CC(C)(CC(C)(C3)C1)C2	12.7	0.9	0.5	1
CCCCOCCCNC(=O)c1ccc(OCC)cc1	14.2	0.9	5.3	0.9
CN1C(=O)c2cccc(NC(=O)CCc3ccccc3)c2C1=O	69.8*	0.3	61.7*	0.4
CC(C)C(=O)Nc1ccc(NC(=O)c2ccccc2Cl)nc1	5.3	0.9	-19.0	1.2
CSc1nccn1CC(=O)Nc1ccc(F)cc1	63.0*	0.4	6.7	0.9
O=C1CC(NCc2ccc3c(c2)OCO3)C(=O)N1CCc1ccccc1 (stereo not given)	75.0*	0.3	47.3	0.5
COC(=O)Cn1nnc(-c2cccc(OC)c2)n1	9.8	0.9	7.8	0.9
COCC(=O)N1CCCN(c2nc3c(C)cccc3cc2C#N)CC1	63.9*	0.4	4.6	1
CC(=O)N1CCN(c2ccc(Oc3ncnc4sccc34)cc2)CC1	-13.1	1.1	-7.7	1.1
CN=c1sc2ccccc2n1CC(O)COc1ccccc1 (stereo not given)	96.1*	0	70.6*	0.3
O=S(=O)(c1ccc(S(=O)(=O)N2CCN(Cc3ccccc3)CC2)cc1)N1CCOCC1	-3.2	1	6.3	0.9
SMILES	CYP2C19 inhib	CYP2C19 activ	CYP2C9 inhib	CYP2C9 act
O=C(O)CCCC(=O)N1CC(=O)Nc2ccccc21	4.3	1	4.9	1
Cc1ccc(NC(=O)c2ccco2)cc1NC(=O)CSc1nnc(-c2cccs2)n1C	-6.3	1.1	13.1	0.9
O=S1(=O)C=C(SCc2cccc(Cl)c2)Nc2ccccc21	86.5*	0.1	74.0*	0.3
COC(=O)C1=CNC=C(C(=O)OC)C1c1ccccc1Cl	84.5*	0.2	69.8*	0.3
Cc1sc(NC(=O)CN(C)C2CCCCC2)nc1-c1ccc2c(c1)CCN2S(=O)(=O)c1ccccc1	14.6	0.9	27.6	0.7
CC(=O)c1sc2nc(C)cc(C)c2c1N	-1.8	1	4.7	1
CCCCc1nc2ccccc2c(=O)n1NC(=O)c1c(O)c2cccc3c2n(c1=O)CCC3	8.4	0.9	53.2*	0.5
Cn1c(=NC(=O)CSCC(=O)N2CCCC2)sc2ccccc21	27.4	0.7	-10.1	1.1
Cc1ccc(-n2c(SCC(=O)OC(C)C)nnc2-c2ccco2)cc1	23.1	0.8	-130.0	2.3*
Cn1nnc(NC(=O)C(c2ccccc2)c2ccccc2)n1	41.0	0.6	84.4*	0.2
CCOC(=O)c1c(NC(=O)c2cc(C)oc2C)sc(C(=O)Nc2ccc(Cl)cc2)c1C	8.4	0.9	13.9	0.9
CCc1nn(C(C)C(=O)N2CCN(Cc3ccccc3)CC2)c(=O)c2cc3occc3n12 (stereo not given)	66.3*	0.3	67.3*	0.3
O=C(c1ccc(N2CCOCC2)nc1)N1CCCCC1	11.7	0.9	-10.7	1.1
Cc1ccc(-c2cc(-c3ccccc3[N+](=O)[O-])[nH]n2)c(O)c1	47.1	0.5	77.5*	0.2

Compound activity (PubChem BioAssay)
